What all share (test): NCI-60 one-dose screen, 48 h (100 = growth as untreated, 0 = no growth, -100 = all killed)
Assay [1] has as its system NCI-H23 lung. Particulars: 10 µM unless noted.
Assay [2] has as its system NCI-H226 lung. The conditions noted are these: 10 µM unless noted.
The subject of assay [3] is NCI-H322M lung. Particulars: 10 µM unless noted.
The subject of assay [4] is HOP-62 NSCLC. Particulars: 10 µM unless noted.
For assay [5], the system named is NCI-H460 lung. Particulars: 10 µM unless noted.
Assay [6] relates to HOP-92 NSCLC. The conditions noted are these: 10 µM unless noted.
The test system of assay [7] is NCI-H522 lung. The conditions noted are these: 10 µM unless noted.
The subject of assay [8] is A549/ATCC NSCLC. The conditions noted are these: 10 µM unless noted.
The test system of assay [9] is 786-0 renal. The conditions noted are these: 10 µM unless noted.
Assay [10] has as its system COLO 205 colon. Particulars: 10 µM unless noted.
Assay [11] concerns DU-145 prostate. The conditions noted are these: 10 µM unless noted.
Assay [12] deals with K-562 leukemia. The conditions noted are these: 10 µM unless noted.
In assay [13] the test system is MALME-3M melanoma. Particulars: 10 µM unless noted.
Assay [14] deals with MDA-MB-231 breast. Particulars: 10 µM unless noted.
In assay [15] the test system is SF-268 CNS. Particulars: 10 µM unless noted.
For assay [16], the system named is SF-295 CNS. The conditions noted are these: 10 µM unless noted.
In assay [17] the test system is SF-539 CNS. Particulars: 10 µM unless noted.
Assay [18] concerns UACC-257 melanoma. The conditions noted are these: 10 µM.
Assay [19] has as its system M14 melanoma. Particulars: 10 µM unless noted.
For assay [20], the system named is RXF 393 renal. The conditions noted are these: 10 µM unless noted.

Structures are written as SMILES. The panel holds about 83,000 compounds, 20% with a hit somewhere; the sample as a whole holds those more often.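 Compound tested at a single concentration for 48 hours in 96-well plates; a percent growth value below 10 was scored as active.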 Unmarked numbers belong to inactive results. Activity calls are given as the source filed them.

Turning to `CCc1cccc(C)c1NC(=O)c1sc2nc3c(cc2c1N)C(=O)CCC3`, the growth is 39.1% in assay [1]; 62.1% in assay [2]; 51.3% in [3]; 23.3% in [4]; 8.12% (active) in assay [5]; 79.2% in [6]. The growth in assay [7] is -0.871% (active); in assay [8], 22.9%; in [9] it was 38.7%; in [10], -7.24% (active); in [11], 14.2%; in [12], 8.64% (active). The growth in assay [13] is 45.1%; in assay [14], 31%; in assay [15], 42.7%; in assay [16], 10.8%; in [17], -14.4% (active); in assay [18] it was 66.6%. Moreover, in [19], the growth was 12.5%.

Take `COc1cc(CCn2nnc3c(Nc4ccc(N5CCOCC5)cc4)ncnc32)cc(OC)c1`: the growth was 95.1% in [1]; 90.7% in assay [2]; 111% in assay [3]; 104% in assay [4]; 98.4% in [5]; 47.3% in assay [6]. Besides, the growth in [7] was 88.5%; in [8], 98.1%; in [9], 107%; in assay [10], 94.9%; in [11], 99.3%; in assay [12], 44.4%. In addition, the growth was 100% in [13]; 91.9% in assay [14]; 99.7% in [15]; 100% in assay [16]; 87.5% in [17]; 102% in assay [18]. In [19], the growth was 85.5%.

For `Nc1c(C(=O)Nc2cccc([N+](=O)[O-])c2)sc2nc3c(cc12)C(O)CCC3` (stereo unspecified), the growth in assay [1] is 67.6%; in assay [2], 80.8%; in assay [3], 78.2%; in [4], 55.1%; in assay [5], 28.2%; in assay [6], 72.1%. Further, the growth is 28.3% in assay [7]; 39.2% in assay [8]; 68.7% in assay [9]; 40.8% in [10]; 71.4% in assay [11]; 17.6% in [12]. Further, the growth was 65.8% in assay [13]; 65.5% in assay [14]; 60.5% in assay [15]; 57.4% in [16]; 37% in assay [17]; 66.8% in assay [18]. In [19], the growth is 35.3%.

`C=C1C(=O)O[C@H]2[C@H]1CC/C(COC(=O)NCc1cc(OC)cc(OC)c1)=C\CC[C@@]1(C)O[C@@H]21`: the growth in assay [1] was 20.8%; in assay [2], 13.2%; in [3], 73.4%; in assay [4], 44.9%; in [5] it was 34.9%; in assay [6], -21.6% (active). In addition, the growth in assay [7] is -52.7% (active); in assay [8], 51.2%; in assay [9], -37.7% (active); in assay [10], -64.9% (active); in [11], -6.21% (active); in [12] it was 3.43% (active). Also, the growth in [13] is -44.1% (active); in assay [14], -5.09% (active); in [20], -41.9% (active); in assay [15], 21.4%; in assay [16], 81.4%; in assay [17], 5.25% (active). Further, in assay [19], the growth was -31% (active).

With `O=C(Cc1c(F)cccc1Cl)Nc1ccc(S(=O)(=O)Nc2ncccn2)cc1`, the growth in assay [1] was 97.6%; in assay [2], 99.4%; in [3], 116%; in assay [4], 96.2%; in assay [5], 114%; in assay [6], 91.1%. The growth in assay [7] was 104%; in [8], 110%; in assay [9] it was 103%; in [10], 105%; in [11] it was 104%; in [12], 89.7%. Moreover, the growth in [13] is 124%; in assay [14], 109%; in assay [20] it was 38.1%; in assay [15], 116%; in [16], 92.5%; in assay [17], 96.5%. Moreover, in assay [19], the growth was 110%.

As for `CCO/C=N/NC(=O)c1ccncc1`, the growth in [1] was 102%; in assay [2], 106%; in assay [3] it was 107%; in assay [4] it was 103%; in [5], 104%; in assay [6] it was 104%. The growth in assay [7] was 98%; in assay [8], 106%; in [9], 105%; in assay [10] it was 110%; in assay [11], 105%; in [12] it was 108%. The growth in assay [13] was 106%; in assay [14], 109%; in [20], 109%; in assay [15], 101%; in assay [16], 116%; in assay [17], 111%. The growth in assay [19] was 114%.

For `C[N+](C)(C)c1ccc(CC2c3ccccc3-c3ccccc32)cc1`, the growth in assay [1] was 78.5%; in assay [2], 82.2%; in [3] it was 87.8%; in assay [4] it was 38.9%; in [5], 87.3%; in assay [6], 28.8%. For the same compound, the growth was 59.9% in assay [7]; 62% in assay [8]; 73.9% in assay [9]; 59.8% in [10]; 101% in [11]; 70.6% in [12]. In addition, the growth in [13] was 74.9%; in [14] it was 74.7%; in assay [20] it was 103%; in assay [15] it was 42.4%; in [16], 79.1%; in [17] it was 25.5%. Further, in [19], the growth was 75.4%.

`COc1ccc(-c2nnc(COc3ccc(NS(=O)(=O)c4ccc(OC)cc4)cc3F)o2)cc1`: the growth in assay [1] was 56.6%; in assay [2], 57.9%; in [3], 83.6%; in assay [4], 93.9%; in [5] it was 77.8%; in [6], 70.9%. For the same compound, the growth in [7] was 49.2%; in assay [8] it was 62.8%; in [9], 74.8%; in [10], 70.6%; in assay [11], 80.8%; in assay [12], 55.8%. Moreover, the growth was 78.6% in assay [13]; 82.7% in [14]; 84.6% in assay [15]; 67.8% in assay [16]; 80.5% in [17]; 74.9% in [18]. Further, the growth in [19] was 78.2%.

In the case of `CC(=O)Nc1nc(C(=O)N2N=C(C)/C(=C/c3ccc(Cl)cc3)C2=O)cs1`, the growth in assay [1] is 102%; in assay [2], 106%; in assay [3] it was 99%; in assay [4] it was 97%; in assay [5] it was 105%; in [6] it was 95.7%. For the same compound, the growth in assay [7] was 44.7%; in assay [8], 103%; in assay [9], 100%; in assay [10], 104%; in assay [11], 103%; in assay [12] it was 106%. For the same compound, the growth is 93.1% in assay [13]; 110% in assay [14]; 96.2% in [15]; 98.2% in [16]; 107% in assay [17]; 94% in [18]. The growth in assay [19] was 96.7%.

Turning to `CN(C)C1CCC(NC2=CC(=O)C=CC2=O)CC1` (stereo unspecified), the growth was 110% in assay [1]; 116% in [2]; 102% in assay [3]; 116% in assay [4]; 109% in [5]; 118% in assay [6]. Moreover, the growth was 90.2% in [7]; 106% in assay [8]; 121% in [9]; 128% in assay [10]; 107% in assay [11]; 111% in assay [12]. Besides, the growth in assay [13] is 115%; in assay [14], 109%; in assay [20], 118%; in assay [15], 99.9%; in assay [16], 128%; in [17] it was 112%. In addition, the growth in [19] was 107%.

In the case of `COC(=O)c1ccc2nc(-c3cc4ccccc4n3C)n(CCCCOc3cc4c(cc3OC)C(=O)N3CCC[C@H]3C=N4)c2c1`, the growth is 7.22% (active) in assay [1]; -31.8% (active) in assay [2]; -38.1% (active) in assay [3]; 15.6% in assay [4]; -25.9% (active) in assay [5]; -28.5% (active) in assay [6]. Also, the growth is -28.1% (active) in assay [7]; -11.8% (active) in assay [8]; 8.78% (active) in assay [9]; -39.4% (active) in [10]; 22.1% in [11]; 44.6% in assay [12]. For the same compound, the growth in assay [13] is -80.1% (active); in assay [14] it was -14.7% (active); in assay [15], 1.79% (active); in [16], -26.7% (active); in assay [17], -13.8% (active); in assay [19], -12.7% (active).

For the compound `C=CC(=O)N[C@H](/C=C/C(=O)OCC)Cc1ccc(-c2cc(Cl)cc(Cl)c2)cc1`, the growth in assay [1] was 76.1%; in assay [2], 68.9%; in [3], 92.9%; in assay [4], 88.4%; in assay [5], 98.7%; in [6], 73.7%. Moreover, the growth is 51.1% in [7]; 76.4% in assay [8]; 96% in [9]; 95.8% in assay [10]; 91.1% in [11]; 89.4% in assay [12]. Further, the growth is 87.6% in assay [13]; 72.9% in assay [14]; 84.7% in [15]; 83.1% in assay [16]; 99.9% in assay [17]; 88.7% in [19].

Source of the values: PubChem BioAssay (NCI).
